ELG1 DNA repair – qHTS screen for small molecules that inhibit ELG1-dependent DNA repair in human embryonic kidney (HEK293T) cells expressing luciferase-tagged ELG1; HEK293T ELG1-luciferase reporter, luminescence, 16 h; DNA damage induced by 5-fluorouridine; Potency, µM (titrated, usually from 46.1 µM), hits mostly inhibitors; 330,000 tested, 2.3% active; also: nearly all actives have a fitted effect of over 55% in size
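Cells (2,000 per well) received 5-fluorouridine plus test compound or DMSO and were incubated 16 hr at 37 °C, 5% CO2. Luciferase activity was read by luminescence 30 min after ONE-Glo addition; signal suppression marked inhibition of damage-induced ELG1 function.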
Gal4-VP16 FLuc – VP16 counterscreen qHTS for inhibitors of ROR gamma transcriptional activity. Potency, µM (highest dose often 53.6 µM), most hits filed as inhibitors. 310,000 tested, 3.5% active. AID 2546, 2010. Drosophila S2 Gal4-VP16 UAS-luciferase, luminescence, 20 h;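 also: Gal4-VP16 expression switched on by copper sulfate through the metallothionein promoter; nearly all actives have a fitted effect of over 50% in size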
IL1B secr inh – qHTS for Inhibitors of Inflammasome Signaling: IL-1-beta AlphaLISA Primary Screen; 360,000 tested, 4.7% active; activity change, % at 57.5 µM; THP-1 LPS/ATP IL-1B secretion, AlphaLISA, 16 h; hits give low values; in the data active = activity change below about -50%; inconclusive = mostly about -30% to -49%
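THP-1 cells pretreated 1 hr with compounds (up to 57.5 uM final), then stimulated with LPS (250 ng/mL final) plus ATP (1.25 mM final); secreted IL-1B measured by AlphaLISA after 16 hr, decreased signal indicating inhibition.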
DT40 TDP1 no CPT – qHTS for Inhibitors of human tyrosyl-DNA phosphodiesterase 1 (TDP1): qHTS in cells in absence of CPT; DT40 Tdp1-/- hTDP1 cells, no CPT, ATP luminescence, 48 h; AID 686978, 2013; 420,000 tested, 15% active; Potency, µM (series often up to 46.2 µM), usual class: inhibitors; also: nearly all actives have a fitted effect of over 55% in size
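Luminescent ATP content (CellTiter-Glo) served as the growth readout. Knockout chicken DT40 cells expressing human TDP1 were exposed to compounds without camptothecin for a minimum 48 hr at 37 °C.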
DT40 TDP1 CPT – qHTS for Inhibitors of human tyrosyl-DNA phosphodiesterase 1 (TDP1): qHTS in cells in presence of CPT; chicken DT40 Tdp1-/-;hTDP1 cells + 20 nM CPT, ATP luminescence, 48 h; Potency, µM (doses to about 46.2 µM), most hits filed as inhibitors; 420,000 tested, 12% active; also: nearly all actives have a fitted effect of over 55% in size
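Chicken DT40 Tdp1-/- cells complemented with human TDP1, 400 cells/well, exposed to compounds plus 20 nM camptothecin for at least 48 h at 37 C; viability read as ATP content by CellTiter-Glo luminescence.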
RORg inh – qHTS for inhibitors of ROR gamma transcriptional activity; Nuclear receptor ROR-gamma (Mus musculus), P51450; Drosophila S2 Gal4-RORgamma UAS-luciferase reporter, 20 h; Potency, µM (highest dose often 53.6 µM), most hits filed as inhibitors; 310,000 tested, 5.4% active; AID 2551, 2010; also: nearly all actives have a fitted effect of over 60% in size
Target sequence (P51450 whole entry, looked up, the tested form may be a part): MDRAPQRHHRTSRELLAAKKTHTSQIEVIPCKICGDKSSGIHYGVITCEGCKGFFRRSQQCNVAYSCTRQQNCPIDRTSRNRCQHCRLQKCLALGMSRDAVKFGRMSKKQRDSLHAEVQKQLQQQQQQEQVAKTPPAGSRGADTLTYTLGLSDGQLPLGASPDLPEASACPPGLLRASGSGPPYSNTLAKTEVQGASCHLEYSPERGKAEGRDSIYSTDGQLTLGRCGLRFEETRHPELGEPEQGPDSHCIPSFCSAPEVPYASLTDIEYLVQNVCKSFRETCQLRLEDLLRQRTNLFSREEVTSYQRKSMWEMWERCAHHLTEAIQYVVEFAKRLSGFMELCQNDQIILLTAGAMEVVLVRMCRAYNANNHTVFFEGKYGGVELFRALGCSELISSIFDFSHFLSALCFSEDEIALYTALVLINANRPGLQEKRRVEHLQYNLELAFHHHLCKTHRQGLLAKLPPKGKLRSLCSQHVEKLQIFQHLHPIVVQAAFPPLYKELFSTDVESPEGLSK
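Luminescence from a UAS-regulated Photinus luciferase reporter in stably transfected Drosophila Schneider cells is measured; decreased signal marks ROR gamma inhibition. Fusion expression is induced by 700 uM copper sulfate for 20 hr.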
Numbers stand for hits; – = inactive; ? = inconclusive; · = no result given; [ ] = dose if it differs, or a comment. Only some compounds are listed: those with a hit (about 21% of all), similar ones and a draw of the others. Unless noted, calls follow the shape of the dose curve; as a rule, active = well fitted curve in the direction sought with a large enough effect; inconclusive = small, poorly fitted or top-dose-only effect, or another doubt; inactive = no such curve, though single readings can be large; an effect the other way counts as inactive or inconclusive.

SMILES | ELG1 DNA repair | Gal4-VP16 FLuc | IL1B secr inh | DT40 TDP1 no CPT | DT40 TDP1 CPT | RORg inh
CC(=O)c1cccc(NS(=O)(=O)c2ccc(C(=O)Nc3ccccc3)cc2)c1 | – | 10µM | – | 12µM | 18µM | ?
CC1(C)CC2(CC(c3ccccc3F)c3cc(Cl)c(O)cc3O2)NC(=S)N1 (stereo unspecified) | ? | ? | – | 3.7µM | 2.1µM | 11µM
CCc1ccc(-c2cc(C)no2)cc1S(=O)(=O)NCCc1ccccc1 | ? | ? | – | 18.4µM | ? | ?
C[C@@H]1CN(C(=O)c2nc3ccc(Cl)cn3c2CNCC[C@@H]2C[C@@H]3C=C[C@H]2C3)C[C@H](C)O1 | – | – | – | ? | ? | –
COCCn1c(=O)c(-c2ccccc2)nc2cnc(N3CCNCC3)nc21 | · | – | · | – | – | –
Cc1ccc(-n2ncc3c(NC4CCCCC4)ncnc32)cc1Cl | · | · | · | 16µM | 21µM | ·
CCOc1cc(NC(=S)Nc2cccc(OC)c2)c(OCC)cc1NC(=O)C1CC1 | ? | ? | – | – | – | 7.1µM
Clc1ccc(OCc2cn3ccccc3n2)c2ncccc12 | ? | ? | -61.0 | 16.4µM | 14.6µM | 11.2µM
COc1cccc(C2CC(=O)Nc3cc4c(cc32)OCCO4)c1OC(C)C (stereo unspecified) | ? | – | – | ? | ? | ?
Cc1cc(NC(=O)Nc2cccc(C(F)(F)F)c2)no1 | · | – | – | ? | – | –
CCc1ccccc1OCC(=O)Nc1ccc(S(=O)(=O)Nc2nc(C)cc(C)n2)cc1 | · | · | · | ? | – | ·
CCOC(=O)c1c(C)oc2nc(C)nc(NCCc3ccc(OCC)cc3)c12 | · | · | · | 5.17µM | 6.51µM | ·
O=C(CCCCn1c(=O)[nH]c2ccccc2c1=O)N1CCN(c2cccc(C(F)(F)F)c2)CC1 | ? | ? | – | ? | 16.4µM | –
COc1cc(SC)ccc1C(=O)OCC(=O)N1CCCC1 | ? | – | – | – | – | –
Cn1cnnc1SCC(=O)Nc1ccc(C#N)cc1 | · | · | · | – | – | ·
Cc1ccc(-c2nc3ncccc3o2)cc1NC(=O)c1ccc([N+](=O)[O-])o1 | – | – | -97 | 16µM | 15µM | –
COc1ccccc1/C=C/C(=O)NC(=S)NC(C)C | ? | – | – | 16.4µM | ? | ?
Cc1ccc(-n2nnc(-c3nsc(NC(=O)c4ccccc4C)n3)c2C)cc1Cl | · | · | · | 6.5µM | 5.2µM | ·
O=C(NC(c1ccccc1)C(Cl)(Cl)Cl)c1ccccc1 (stereo unspecified) | – | – | – | 20.6µM | 20.6µM | –
Cc1ccc(O)c(-c2cc(C(=O)Nc3ccc(S(=O)(=O)Nc4nc(C)cc(C)n4)cc3)[nH]n2)c1 | – | – | – | – | – | ?
CC1CN(S(=O)(=O)c2cccc(-c3cn4ccccc4n3)c2)CC(C)O1 (stereo unspecified) | ? | 0.355µM | ? | ? | ? | ?
O=C(CCn1c(=S)[nH]c2cc3c(cc2c1=O)OCO3)NCCc1ccccc1Cl | · | · | – | – | – | ·
CC(CCc1ccccc1)NC(=O)CCCn1ncn2c(cc3occc32)c1=O (stereo unspecified) | – | – | – | – | – | –
CC(=O)N1CCN(c2cc(N3CCc4ccccc4C3)c(F)cc2[N+](=O)[O-])CC1 | – | – | ? | ? | ? | –
Cc1cccc(CC2C(=O)Nc3ccccc32)c1 (stereo unspecified) | · | · | · | 21µM | ? | ·
SMILES | ELG1 DNA repair | Gal4-VP16 FLuc | IL1B secr inh | DT40 TDP1 no CPT | DT40 TDP1 CPT | RORg inh
COc1ccc(NC(=O)c2c(C)oc3ccc(O)c(CN4CCN(Cc5ccccc5)CC4)c23)cc1 | · | · | · | 11.6µM | 20.6µM | ·
CC1=C(c2ccc(C)cc2)S(=O)(=O)N(Cc2ccc(C(=O)Nc3ccc(C)c(F)c3)cc2)C1=O | · | · | · | ? | 26µM | ·
CCCCN1CC(=O)N2[C@H]3c4cc(Cl)ccc4OC[C@@H]3[C@H](C(=O)OCC)[C@]2(C)C1=O | – | · | – | – | – | ·
CC(=O)Nc1cc(-c2ccccc2N(C)C)cn2c(-c3ccc(S(C)(=O)=O)cc3)cnc12 | · | · | – | 18µM | ? | ·
COC(=O)Nc1nc2c(s1)CCCC2 | ? | – | – | – | – | ?
COC(=O)c1ccc(NC(=O)CSC2=NCCN2)cc1 | – | – | -53 | 15µM | ? | –
COC(=O)C(C#N)c1nc2ccccc2nc1N1CCCC1 (stereo unspecified) | ? | – | – | ? | ? | –
CC(C)(C)OC(=O)[C@H](Cc1ccccc1)NC(=O)c1nc[nH]c1C(=O)N1CCN(C(=O)OC(C)(C)C)CC1 | ? | ? | – | – | ? | 11.2µM
COc1ccc(N(Cc2nnc3n2CCCCC3)C(=O)Nc2cccc(C)c2)cc1Cl | · | · | · | – | – | ·
O=C(COC(=O)C(c1ccccc1)c1ccccc1)NCc1ccco1 | – | 17.8µM | – | – | ? | ?
CCc1ccccc1NC(c1nnc(-c2cccc(F)c2)o1)c1ccc(F)cc1Cl (stereo unspecified) | · | · | · | – | – | ·
O=C(COc1ccccc1Cl)Nc1nc2c(s1)CCCC2 | · | · | · | 10µM | 8.2µM | ·
COc1ccc(C(O)c2nc(-c3cncnc3)cs2)cc1 (stereo unspecified) | · | · | – | ? | – | ·
COc1ccc(N2CCN(CCNC(=O)Nc3cc(Cl)ccc3OC)CC2)cc1 | – | – | – | ? | ? | –
Cc1ccc(S(=O)(=O)c2nc(-c3ccccc3)oc2SCC(=O)NC2CCCCC2)cc1 | · | · | · | – | – | ·
COc1cc(C2c3c(oc4ccc(C)cc4c3=O)C(=O)N2Cc2ccccc2)ccc1O (stereo unspecified) | · | · | · | – | – | ·
COc1ccc(C(=O)C(CCC(CNC(C)(C)C)C(=O)c2ccc(OC)cc2)CNC(C)(C)C)cc1 (stereo unspecified) | 8.2µM | 13µM | -101 | 5.2µM | 5.2µM | ?
Cc1nc2nc(C)c(NS(=O)(=O)c3ccc(F)cc3)c(=O)n2[nH]1 | · | · | · | – | – | ·
O=C(Nc1ccc2c(c1)OCO2)c1csc([C@@H]2O[C@H](CO)[C@H](O)[C@H](O)[C@H]2O)n1 | · | · | – | – | – | ·
COc1ccc(CCNC(=O)c2cc3c(=O)n(C)c4ccccc4c3n2C)cc1OC | ? | – | – | 16µM | ? | –
Cc1cc(-c2c(C(=O)N3CCOCC3)c(C)nn2-c2ccccc2)no1 | – | – | – | – | – | –
Fc1ccc(-c2nc3ccc(Cl)cn3c2Cc2ccsc2)cc1 | · | · | – | – | – | ·
c1csc(-c2ccc(N3CCOCC3)nn2)c1 | ? | 11µM | – | 8.2µM | ? | ?
Fc1ccc(Nc2nc(SCc3ccccc3F)nc3ccccc23)cc1 | · | · | · | 16µM | 16µM | ·

Assay outcomes: PubChem, National Center for Advancing Translational Sciences (NCATS)
